PubChem BioAssay (EPA / NIEHS)
Several values for one entry are separate records, joined by “and”; a condition that tells them apart may be missing. Equal entries are not always repeated. Inconclusive results are not listed. A structure can be active in one record and inactive in another. Activity calls are given as the source filed them. How the source made its calls: active means hit-call score of the fitted dose curve at least 0.9, where 1 is the maximum; inconclusive means response in the unintended direction; inactive means score below 0.9.

What was measured:
[1] = molecular target: Serine/threonine-protein phosphatase PP1-alpha catalytic subunit (Homo sapiens) (UniProt P62136); assay: NVS_ENZ_hPPP1CA: NovaScreen (NVS) Enzymatic Assay for human Protein Phosphatase 1 Aatalytic subunit Alpha (PPP1CA) (AID 2283200)
Summary of the method: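 Chemicals were first screened in duplicate at 25 uM, and those passing threshold (e.g. 30% inhibition) were run as concentration series to 50 uM. Cell-free recombinant protein, 1.33 h read, fluorescent substrate/product mobility-shift detection, normalised to DMSO.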

[2] = molecular target: human MET Proto-Oncogene, Receptor Tyrosine Kinase (MET), MET (gene 4233) (UniProt P08581); assay: NVS_ENZ_hMet: NovaScreen (NVS) Enzymatic Assay for human MET Proto-Oncogene, Receptor Tyrosine Kinase (MET) (AID 2283180)
Summary of the method: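 Hits from a 25 uM duplicate screen were retested in concentration series up to 50 uM. Enzyme activity was measured by fluorescence after electrophoretic separation of product from substrate, 1 h after compound addition, relative to DMSO.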

[3] = molecular target: human Phosphoinositide 3-kinase alpha (PI3Ka), PIK3CA (gene 5290) (UniProt P42336); assay: NVS_ENZ_hPI3Ka: NovaScreen (NVS) Enzymatic Assay for human Phosphoinositide 3-kinase alpha (PI3Ka) (AID 2283196)
Summary of the method: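 Fluorescence/mobility-shift readout of substrate conversion by recombinant enzyme, 1 h post-dosing. Primary screen in duplicate at 25 uM; actives (e.g. ≥30% inhibition) retested in singleton concentration-response, top concentration 50 uM.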

[4] = molecular target: human Matrix Metalloproteinase-1 (MMP1), MMP1 (gene 4312) (UniProt P03956); assay: NVS_ENZ_hMMP1: NovaScreen (NVS) Enzymatic Assay for human Matrix Metalloproteinase-1 (MMP1) (AID 2283181)
Summary of the method: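 Cell-free fluorescent substrate assay of human MMP1, read after 1 h. A single 25 uM duplicate screen was followed by concentration series to a maximum of 50 uM for actives meeting threshold; inhibition analysed against DMSO baseline.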

[5] = molecular target: human Matrix Metalloproteinase-9 (MMP9), MMP9 (gene 4318) (UniProt P14780); assay: NVS_ENZ_hMMP9: NovaScreen (NVS) Enzymatic Assay for human Matrix Metalloproteinase-9 (MMP9) (AID 2283190);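 further: cell-free recombinant MMP9 protease activity read by fluorescent substrate signal; active means inhibition seen as loss of fluorescence signal versus DMSO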
Summary of the method: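 Extracted enzyme, fluorescent substrate, 1 h post-dose read. Single conc 25 uM in duplicate, then concentration series for actives. Activity = signal loss relative to DMSO negative control.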

[6] = molecular target: Mitogen-activated protein kinase 3 (Homo sapiens) (UniProt P27361); assay: NVS_ENZ_hMAPK3: NovaScreen (NVS) Enzymatic Assay for human Mitogen-Activated Protein Kinase 3 (MAPK 3) (AID 2283177)
Summary of the method: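 Chemicals were first tested in duplicate at 25 uM, with hits re-run as concentration series (max 50 uM). Recombinant enzyme activity, measured 1 h post-dose in a cell-free format, was read by fluorescence/mobility shift relative to DMSO.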

[7] = molecular target: human Matrix Metalloproteinase-2 (MMP2), MMP2 (gene 4313) (UniProt P08253); assay: NVS_ENZ_hMMP2: NovaScreen (NVS) Enzymatic Assay for human Matrix Metalloproteinase-2 (MMP2) (AID 2283184)
Summary of the method: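 Compounds first screened in duplicate at a single 25 uM, with actives followed up in concentration series. Recombinant human MMP2 cleaves a fluorogenic substrate; fluorescence taken at 1 h, inhibition fitted relative to DMSO.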

[8] = molecular target: human Phosphodiesterase 4A1 (PDE4A1), PDE4A (gene 5141) (UniProt P27815); assay: NVS_ENZ_hPDE4A1: NovaScreen (NVS) Enzymatic Assay for human Phosphodiesterase 4A1 (PDE4A1) (AID 2283191)
Summary of the method: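 Fluorescent substrate turnover by recombinant PDE4A1 read after 1 h by mobility-shift separation. Primary duplicate screen at 25 uM; hits retested in concentration series with a 50 uM maximum, relative to DMSO.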

[9] = molecular target: human Matrix Metalloproteinase-3 (MMP3), MMP3 (gene 4314) (UniProt P08254); assay: NVS_ENZ_hMMP3: NovaScreen (NVS) Enzymatic Assay for human Matrix Metalloproteinase-3 (MMP3) (AID 2283185)
Summary of the method: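 Fluorescent substrate turnover by recombinant MMP3 read after 1 h, signal loss scored against DMSO. Compounds first run in duplicate at 25 uM single dose, then actives confirmed by concentration series.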

[10] = molecular target: human MAP Kinase-Activated Protein Kinase 2 (MAPKAPK2), MAPKAPK2 (gene 9261) (UniProt P49137); assay: NVS_ENZ_hMAPKAPK2: NovaScreen (NVS) Enzymatic Assay for human MAP Kinase-Activated Protein Kinase 2 (MAPKAPK2) (AID 2283178)
Summary of the method: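 Chemicals screened in duplicate at 25 uM, then to 50 uM top concentration in concentration-response, against recombinant human MAPKAPK2; substrate conversion read 1 hr post-dosing by fluorescence after electrophoretic mobility-shift separation, loss-of-signal relative to DMSO.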

[11] = molecular target: human Matrix Metalloproteinase-7 (MMP7), MMP7 (gene 4316) (UniProt P09237); assay: NVS_ENZ_hMMP7: NovaScreen (NVS) Enzymatic Assay for human Matrix Metalloproteinase-7 (MMP7) (AID 2283183)
Summary of the method: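 Compounds first tested at 25 uM in duplicate, then at up to 50 uM in concentration series if active. Protease activity measured by fluorescence intensity 1 h after dosing, with fitting relative to DMSO.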

[12] = molecular target: human Mitogen- and Stress-activated Protein Kinase-1 (Msk1), RPS6KA5 (gene 9252) (UniProt O75582); assay: NVS_ENZ_hMsk1: NovaScreen (NVS) Enzymatic Assay for human Mitogen- and Stress-activated Protein Kinase-1 (Msk1) (AID 2283187)
Summary of the method: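 Chemicals first run in duplicate at 25 uM, with actives followed up in singleton concentration series to 50 uM maximum. Enzyme activity came from substrate/product mobility-shift separation with fluorescence detection after 1 h incubation of the recombinant protein.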

[13] = molecular target: cAMP-dependent protein kinase catalytic subunit alpha (Homo sapiens) (UniProt P17612); assay: NVS_ENZ_hPKA: NovaScreen (NVS) Enzymatic Assay for human Protein Kinase A (PKA) (AID 2283192)
Summary of the method: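 Cell-free kinase activity read by fluorescence after mobility-shift separation of substrate and product, 1 h post-dosing. Single-concentration duplicate screen (25 uM) preceded singleton concentration series (top 50 uM); loss of signal versus DMSO.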

[14] = molecular target: human Protein Tyrosine Phosphatase Non-receptor Type 1 (PTPN1), PTPN1 (gene 5770) (UniProt P18031); assay: NVS_ENZ_hPTPN1: NovaScreen (NVS) Enzymatic Assay for human Protein Tyrosine Phosphatase Non-receptor Type 1 (PTPN1) (AID 2283201)
Summary of the method: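 Chemicals were first tested in duplicate at 25 uM, and those passing threshold went on to singleton concentration series topping at 50 uM. Recombinant enzyme, specific substrate, product separated by mobility shift, fluorescence read at 1.33 h; activity loss relative to DMSO.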

[15] = molecular target: human Phosphodiesterase 5 (PDE5), PDE5A (gene 8654) (UniProt O76074); assay: NVS_ENZ_hPDE5: NovaScreen (NVS) Enzymatic Assay for human Phosphodiesterase 5 (PDE5) (AID 2283194)
Summary of the method: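 Screening began in duplicate at 25 uM, with actives taken into concentration-response. Enzyme activity of recombinant PDE5 toward its substrate was measured at 1 h by fluorescence mobility-shift detection, relative to DMSO controls.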

PPP2CA (gene 5515) = PPP2CA (gene 5515) (UniProt P67775); assay: NVS_ENZ_hPPP2CA: NovaScreen (NVS) Enzymatic Assay for human Protein Phosphatase 2 Aatalytic subunit Alpha (PPP2CA) (AID 2283199)
Summary of the method: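 Cell-free phosphatase activity: fluorescent substrate turnover by recombinant human enzyme, resolved by mobility shift at 1.33 h. Compounds passing the 25 uM duplicate primary screen were rerun in singleton series with a 50 uM top concentration.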

[16] = molecular target: Collagenase 3 (Homo sapiens) (UniProt P45452); assay: NVS_ENZ_hMMP13: NovaScreen (NVS) Enzymatic Assay for human Matrix Metalloproteinase-13 (MMP13) (AID 2283182)
Summary of the method: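 Recombinant MMP13 cleaving fluorescent substrate, cell-free, measured 1 h after dosing. Primary duplicate screen at 25 uM; actives tested in concentration-response up to 50 uM; loss of signal relative to DMSO.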

Sequence of Mitogen-activated protein kinase 3 (Homo sapiens) (P27361 whole entry, looked up): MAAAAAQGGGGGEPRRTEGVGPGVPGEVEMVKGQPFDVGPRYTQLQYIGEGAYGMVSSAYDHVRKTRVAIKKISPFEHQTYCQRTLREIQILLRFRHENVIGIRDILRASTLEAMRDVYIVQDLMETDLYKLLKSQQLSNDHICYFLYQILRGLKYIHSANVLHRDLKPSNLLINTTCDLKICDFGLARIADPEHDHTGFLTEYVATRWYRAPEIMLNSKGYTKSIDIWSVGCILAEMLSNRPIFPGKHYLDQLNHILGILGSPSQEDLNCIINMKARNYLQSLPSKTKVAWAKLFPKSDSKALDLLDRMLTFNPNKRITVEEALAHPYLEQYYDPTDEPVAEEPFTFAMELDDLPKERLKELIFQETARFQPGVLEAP
Sequence of human Matrix Metalloproteinase-9 (MMP9), MMP9 (gene 4318) (P14780 whole entry, looked up): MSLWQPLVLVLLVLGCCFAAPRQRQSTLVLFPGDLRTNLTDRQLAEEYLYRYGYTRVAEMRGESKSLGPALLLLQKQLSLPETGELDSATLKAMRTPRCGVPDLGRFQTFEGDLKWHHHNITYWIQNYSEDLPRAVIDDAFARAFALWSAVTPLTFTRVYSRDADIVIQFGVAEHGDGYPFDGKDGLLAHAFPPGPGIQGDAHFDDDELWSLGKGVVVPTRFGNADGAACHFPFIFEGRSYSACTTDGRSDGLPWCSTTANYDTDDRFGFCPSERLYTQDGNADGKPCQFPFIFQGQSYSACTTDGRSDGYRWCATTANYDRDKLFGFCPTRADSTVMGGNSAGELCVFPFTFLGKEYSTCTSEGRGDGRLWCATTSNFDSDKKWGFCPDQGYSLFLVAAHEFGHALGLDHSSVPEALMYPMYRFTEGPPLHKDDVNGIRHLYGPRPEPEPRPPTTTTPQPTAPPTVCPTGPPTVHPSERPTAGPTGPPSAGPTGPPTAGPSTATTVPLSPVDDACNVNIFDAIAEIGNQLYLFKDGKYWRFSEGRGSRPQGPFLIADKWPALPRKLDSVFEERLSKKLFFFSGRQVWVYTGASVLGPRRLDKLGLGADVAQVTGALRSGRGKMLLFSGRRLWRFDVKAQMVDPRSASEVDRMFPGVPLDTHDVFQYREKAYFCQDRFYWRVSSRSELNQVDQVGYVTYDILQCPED
Sequence of human Phosphodiesterase 4A1 (PDE4A1), PDE4A (gene 5141) (P27815 whole entry, looked up): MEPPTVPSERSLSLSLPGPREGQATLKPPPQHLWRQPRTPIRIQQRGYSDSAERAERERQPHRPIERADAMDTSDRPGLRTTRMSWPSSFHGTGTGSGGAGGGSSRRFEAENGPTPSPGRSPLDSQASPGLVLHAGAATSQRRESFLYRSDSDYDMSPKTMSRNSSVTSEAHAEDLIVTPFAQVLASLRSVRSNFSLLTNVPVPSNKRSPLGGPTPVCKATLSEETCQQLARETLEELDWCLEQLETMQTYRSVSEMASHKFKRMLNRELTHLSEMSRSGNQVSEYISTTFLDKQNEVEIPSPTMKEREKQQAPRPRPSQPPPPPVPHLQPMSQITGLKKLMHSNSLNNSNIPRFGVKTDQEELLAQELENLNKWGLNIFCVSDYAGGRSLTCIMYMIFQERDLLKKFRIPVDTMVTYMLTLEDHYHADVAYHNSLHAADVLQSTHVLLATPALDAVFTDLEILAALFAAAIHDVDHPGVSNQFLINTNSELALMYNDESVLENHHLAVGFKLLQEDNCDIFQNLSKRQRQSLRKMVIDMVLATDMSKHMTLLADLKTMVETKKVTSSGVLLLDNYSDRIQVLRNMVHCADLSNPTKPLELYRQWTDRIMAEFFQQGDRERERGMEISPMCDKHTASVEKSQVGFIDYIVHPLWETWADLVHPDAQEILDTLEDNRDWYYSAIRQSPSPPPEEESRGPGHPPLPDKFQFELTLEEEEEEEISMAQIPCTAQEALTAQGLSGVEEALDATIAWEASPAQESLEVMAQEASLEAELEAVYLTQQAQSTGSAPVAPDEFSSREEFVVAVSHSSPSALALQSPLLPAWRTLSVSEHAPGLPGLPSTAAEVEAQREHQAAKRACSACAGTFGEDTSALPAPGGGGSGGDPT
Sequence of human Matrix Metalloproteinase-3 (MMP3), MMP3 (gene 4314) (P08254 whole entry, looked up): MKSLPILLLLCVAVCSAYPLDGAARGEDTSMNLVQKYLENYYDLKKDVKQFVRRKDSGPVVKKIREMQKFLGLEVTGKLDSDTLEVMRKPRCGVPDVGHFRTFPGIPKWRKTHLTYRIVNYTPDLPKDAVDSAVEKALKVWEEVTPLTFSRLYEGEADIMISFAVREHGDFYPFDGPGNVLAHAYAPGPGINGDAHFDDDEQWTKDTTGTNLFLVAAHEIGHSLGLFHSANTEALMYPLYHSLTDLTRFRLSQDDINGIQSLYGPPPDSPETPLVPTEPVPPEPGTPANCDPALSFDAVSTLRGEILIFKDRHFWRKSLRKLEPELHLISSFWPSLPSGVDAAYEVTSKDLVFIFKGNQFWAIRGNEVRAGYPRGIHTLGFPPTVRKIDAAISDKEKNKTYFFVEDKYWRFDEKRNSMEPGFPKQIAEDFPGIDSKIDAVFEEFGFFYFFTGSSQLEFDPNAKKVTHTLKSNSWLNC
Sequence of human Matrix Metalloproteinase-7 (MMP7), MMP7 (gene 4316) (P09237 whole entry, looked up): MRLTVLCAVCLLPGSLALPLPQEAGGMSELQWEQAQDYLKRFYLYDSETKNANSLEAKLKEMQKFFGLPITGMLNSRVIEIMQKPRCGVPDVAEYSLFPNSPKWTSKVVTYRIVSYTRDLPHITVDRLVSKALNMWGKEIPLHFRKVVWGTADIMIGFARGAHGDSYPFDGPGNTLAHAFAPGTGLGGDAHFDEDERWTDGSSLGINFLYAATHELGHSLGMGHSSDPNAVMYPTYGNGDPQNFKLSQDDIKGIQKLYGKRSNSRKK
Sequence of Serine/threonine-protein phosphatase PP1-alpha catalytic subunit (Homo sapiens) (P62136 whole entry, looked up): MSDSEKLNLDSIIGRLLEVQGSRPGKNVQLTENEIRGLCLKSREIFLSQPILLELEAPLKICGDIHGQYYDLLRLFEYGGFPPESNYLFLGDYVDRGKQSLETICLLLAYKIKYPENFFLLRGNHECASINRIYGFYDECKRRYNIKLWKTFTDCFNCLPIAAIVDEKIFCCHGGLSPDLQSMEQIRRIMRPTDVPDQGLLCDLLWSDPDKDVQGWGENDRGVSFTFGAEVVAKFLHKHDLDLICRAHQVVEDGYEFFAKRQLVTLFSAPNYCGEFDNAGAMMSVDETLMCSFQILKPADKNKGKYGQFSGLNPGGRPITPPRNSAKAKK
Sequence of human Phosphoinositide 3-kinase alpha (PI3Ka), PIK3CA (gene 5290) (P42336 whole entry, looked up): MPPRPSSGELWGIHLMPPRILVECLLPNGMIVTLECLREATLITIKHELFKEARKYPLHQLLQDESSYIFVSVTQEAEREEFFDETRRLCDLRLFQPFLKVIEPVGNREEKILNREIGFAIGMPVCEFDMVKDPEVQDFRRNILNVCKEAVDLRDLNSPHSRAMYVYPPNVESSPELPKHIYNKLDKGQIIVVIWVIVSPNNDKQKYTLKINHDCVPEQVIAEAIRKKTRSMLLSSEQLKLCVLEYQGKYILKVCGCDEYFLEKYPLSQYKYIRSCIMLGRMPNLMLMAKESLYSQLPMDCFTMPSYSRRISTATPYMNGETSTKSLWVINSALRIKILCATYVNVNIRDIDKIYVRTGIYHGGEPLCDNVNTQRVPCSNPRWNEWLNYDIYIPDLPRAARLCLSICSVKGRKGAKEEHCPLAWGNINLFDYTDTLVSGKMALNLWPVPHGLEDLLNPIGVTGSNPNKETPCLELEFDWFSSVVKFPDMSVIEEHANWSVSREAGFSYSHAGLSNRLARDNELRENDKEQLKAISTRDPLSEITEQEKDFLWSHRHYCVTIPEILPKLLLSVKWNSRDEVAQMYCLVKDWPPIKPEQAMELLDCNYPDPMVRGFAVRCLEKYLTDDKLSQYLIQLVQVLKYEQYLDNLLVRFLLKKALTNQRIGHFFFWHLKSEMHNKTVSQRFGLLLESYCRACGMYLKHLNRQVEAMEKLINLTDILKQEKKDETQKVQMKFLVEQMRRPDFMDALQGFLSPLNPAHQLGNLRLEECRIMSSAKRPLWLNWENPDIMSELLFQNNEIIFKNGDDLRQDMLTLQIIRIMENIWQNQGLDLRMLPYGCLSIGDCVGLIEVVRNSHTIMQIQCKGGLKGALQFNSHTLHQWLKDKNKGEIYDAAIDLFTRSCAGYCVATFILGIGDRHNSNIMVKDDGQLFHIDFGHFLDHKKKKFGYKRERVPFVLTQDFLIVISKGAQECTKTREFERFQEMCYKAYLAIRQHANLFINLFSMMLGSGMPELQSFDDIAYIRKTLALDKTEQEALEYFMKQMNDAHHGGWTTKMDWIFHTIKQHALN
Sequence of PPP2CA (gene 5515) (P67775 whole entry, looked up): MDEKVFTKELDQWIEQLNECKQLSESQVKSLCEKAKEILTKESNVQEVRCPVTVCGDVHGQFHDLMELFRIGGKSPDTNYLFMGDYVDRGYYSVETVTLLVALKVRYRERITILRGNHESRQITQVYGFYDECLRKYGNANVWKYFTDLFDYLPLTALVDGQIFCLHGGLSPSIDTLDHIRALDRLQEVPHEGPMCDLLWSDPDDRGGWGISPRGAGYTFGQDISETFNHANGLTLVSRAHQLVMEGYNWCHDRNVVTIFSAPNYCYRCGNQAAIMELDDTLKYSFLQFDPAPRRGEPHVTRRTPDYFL
Sequence of human Matrix Metalloproteinase-1 (MMP1), MMP1 (gene 4312) (P03956 whole entry, looked up): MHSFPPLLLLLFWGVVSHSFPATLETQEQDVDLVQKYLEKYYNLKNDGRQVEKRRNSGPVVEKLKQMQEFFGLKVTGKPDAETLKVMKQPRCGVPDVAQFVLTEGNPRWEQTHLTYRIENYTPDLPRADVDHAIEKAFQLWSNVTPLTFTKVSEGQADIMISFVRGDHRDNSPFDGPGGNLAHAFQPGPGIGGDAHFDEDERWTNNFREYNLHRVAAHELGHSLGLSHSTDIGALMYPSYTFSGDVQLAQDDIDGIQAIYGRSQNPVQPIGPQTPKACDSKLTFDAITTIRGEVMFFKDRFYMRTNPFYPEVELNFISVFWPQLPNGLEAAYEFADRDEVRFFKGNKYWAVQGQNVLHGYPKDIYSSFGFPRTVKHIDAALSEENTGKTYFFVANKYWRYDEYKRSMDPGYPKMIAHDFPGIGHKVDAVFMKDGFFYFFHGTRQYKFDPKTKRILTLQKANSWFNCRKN

In the case of `CCCCNC(=O)OCC#CI`, the outcome [1] is reported as “inactive”.
`CN(C)C(=S)SSC(=S)N(C)C` was tested, and the outcome [2] was “inactive” and the outcome [3] was “inactive”.
With `C=CCC1=C(C)C(OC(=O)C2C(C=C(C)C)C2(C)C)CC1=O` (stereo not given) the AC50 [4] was 8.92 µM (active) and the AC50 [5] was 0.793 µM (active).
For `CCNc1nc(Cl)nc(NCC)n1`, the outcome [6] was “inactive”, the outcome [7] was “inactive” and the AC50 [8] was 8.46 µM (active).
`COC(=O)C=C(C)OP(=O)(OC)OC` was tested, and the outcome [9] was “inactive”.
In the case of `CNC(=S)S`, the outcome [6] is reported as “inactive”, the outcome [10] is reported as “inactive” and the outcome [2] is reported as “inactive”. The outcome [11] was “inactive”, the outcome [9] was “inactive” and the outcome [12] was “inactive”. For the same compound, the outcome [13] was “inactive”.
With `Cc1cc(Cl)ccc1OCC(=O)O` the outcome [1] was “inactive”.
`COP(=S)(OC)Oc1nc(Cl)c(Cl)cc1Cl` was tested, and the outcome [14] was “inactive”.
In the case of `O=C(O)c1nc(Cl)ccc1Cl`, the outcome [9] is reported as “inactive”.
`CCOP(=S)(OCC)SCn1c(=O)oc2cc(Cl)ccc21` was tested, and the outcome [11] was “inactive”, the AC50 [8] was 9.57 µM (active) and the outcome [15] was “inactive”.
In the case of `COc1ccc(C(c2ccc(OC)cc2)C(Cl)(Cl)Cl)cc1`, the outcome [6] is reported as “inactive”, the outcome [11] is reported as “inactive” and the outcome [5] is reported as “inactive”.
In the case of `COc1nc(C)nc(NC(=O)NS(=O)(=O)c2ccccc2Cl)n1`, the outcome [13] is reported as “inactive” and the outcome (PPP2CA (gene 5515)) is reported as “inactive”.
`O=C(Nc1ccccc1)Nc1ccnc(Cl)c1` was tested, and the AC50 [15] was 10 µM (active).
For `CO/C=C(/C(=O)OC)c1ccccc1Oc1cc(Oc2ccccc2C#N)ncn1`, the outcome [16] was “inactive”, the outcome [7] was “inactive” and the outcome [9] was “inactive”. The AC50 [8] was 14 µM (active), the outcome [8] was “inactive” and the outcome [3] was “inactive”.
With `CON(C)C(=O)Nc1ccc(Cl)c(Cl)c1` the AC50 [8] was 3.85 µM (active) and the AC50 [15] was 7.19 µM (active) and 9.03 µM (active).
In the case of `CCCCNC(=O)n1c(NC(=O)OC)nc2ccccc21`, the outcome [5] is reported as “inactive” and the outcome [15] is reported as “inactive”.
`N#Cc1cc(Br)c(O)c(Br)c1` was tested, and the outcome [11] was “inactive”.
For `CC(C)C1(C)N=C(c2nc3ccccc3cc2C(=O)O)NC1=O` (stereo not given), the outcome [4] was “inactive”.
